Screens: PubChem, National Center for Advancing Translational Sciences (NCATS)
An excerpt weighted towards active compounds, which were near 1.9% of everything screened.
IMPase Li cell – IMPase inhibition in cells with lithium potentiation; 0.35% of 210,000 active; CHO-M1 cells, IP1 TR-FRET (IP-One), carbachol + lithium; AID 1457; Potency, µM (doses to about 59.4 µM), for inactives: at the top dose activity, negative = IMPase inhibition, hits mostly inhibitors;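 note: IP1 builds up when IMPase is blocked and the TR-FRET signal falls; plate controls were basal vehicle for no effect and high inhibitor control for full effect; nearly all actives have a fitted effect of over 50% in size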
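Readout is a homogeneous TR-FRET IP1 immunoassay (Ex 320, Em 665 and 620), where raised cytosolic IP1 lowers signal. Cells were CHO-M1 treated 30 min at 37C with test compounds plus a little lithium; AC50 values came from Hill-equation fitting.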
NPSR antagonist – antagonists of human neuropeptide S receptor cAMP signaling; Q6W5P4; CHO-NPSR cells, cAMP TR-FRET, antagonist mode; Potency, µM (titrated, usually from 38.3 µM), without a hit: at the top dose activity change, negative = inhibition, actives largely listed as inhibitors; 1% of 220,000 active; note: % is set by controls: 0 for no effect and ±100 for the full control effect; nearly all actives have a fitted effect of over 50% in size
Target sequence (Q6W5P4 whole entry, looked up): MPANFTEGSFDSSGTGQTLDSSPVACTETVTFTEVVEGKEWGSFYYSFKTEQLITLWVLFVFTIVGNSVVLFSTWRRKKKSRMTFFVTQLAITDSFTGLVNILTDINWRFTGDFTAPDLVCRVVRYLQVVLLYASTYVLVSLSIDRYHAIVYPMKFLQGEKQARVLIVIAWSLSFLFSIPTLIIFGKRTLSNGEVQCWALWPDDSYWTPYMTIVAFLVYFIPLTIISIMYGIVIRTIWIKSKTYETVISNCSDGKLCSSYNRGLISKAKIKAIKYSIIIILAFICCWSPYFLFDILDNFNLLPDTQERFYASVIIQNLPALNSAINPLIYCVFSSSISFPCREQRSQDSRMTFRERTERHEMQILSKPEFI
HttQ103 aggreg – mutant huntingtin aggregation inhibition. Potency, µM (series often up to 46.1 µM), for the others: at the top dose activity change, negative = inhibition, most hits filed as inhibitors. PC12 HttQ103-GFP aggregates, Acumen cytometry, 40 h. 1.1% of 220,000 active; note: % is set by controls: 0 for no effect and ±100 for the full control effect; nearly all actives have a fitted effect of over 60% in size
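Compounds (qHTS titration) were added to PC12 cells expressing an ecdysone-driven HTT exon 1 Q103–GFP fusion after induction with 100 nM tebufenozide. Aggregate formation was measured as GFP objects in cell lysates.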
ERK EGF inh – inhibitors of EGF-stimulated ERK signaling pathway; 0.41% of 130,000 active; HEK293-V1b, EGF-stimulated phospho-ERK AlphaScreen; Potency, µM (titrated, usually from 11.5 µM), for the others: at the highest dose activity change, negative = inhibition, hits mostly inhibitors;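 note: plate controls were stimulated vehicle wells for no effect and unstimulated vehicle basal for full effect; nearly all actives have a fitted effect of over 55% in size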
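Compounds are titrated over HEK293-V1b cells kept overnight in 1% FBS. After 30 min at 37C, EGF (25 nM final) triggers ERK phosphorylation for 5 min, measured by AlphaScreen in lysates.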
HTT cytoprotect – Huntington cell model cytoprotection by ATP luminescence; PC12 HTT-Q103 induced, cytoprotection, ATP luminescence, 40 h; Potency, µM (highest dose often 56.4 µM), for inactives: cytoprotection (ATP increase), hits mostly activators; 0.14% of 230,000 active; AID 1471; note: % of control where 0% means no effect; nearly all actives have a fitted effect of over 45% in size
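PC12 cells with ecdysone-inducible HTT exon 1 Q103-GFP, induced with 100 nM tebufenozide and co-treated with library compounds in a dose series (1536-well, 1500 cells/well). Cytoprotection read as ATP content by ATPlite luminescence.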
* = called active by the depositor; ? = inconclusive; . = not tested or not shown; [ ] = another dose, or the depositor's remark. Calls come from the whole dose curve; as a rule, active = well fitted curve in the direction sought with a large enough effect; inconclusive = small, poorly fitted or top-dose-only effect, or another doubt; inactive = no such curve, though single readings can be large; an effect the other way counts as inactive or inconclusive. Potency is the fitted concentration of half-maximal effect.

SMILES	IMPase Li cell	NPSR antagonist	HttQ103 aggreg	ERK EGF inh	HTT cytoprotect
C=CCn1c(-c2cccc(Cl)c2)n[nH]c1=S	8.9µM*	25%[46.1 µM]	6%	.	5%
CCOC(=O)c1ccc(NC(=S)NCCC2=CCCCC2)cc1	17%	-33%	-5%	-1%	-2%[10 µM]
COc1ccccc1-c1cc(C(=O)NC(C)C)no1	-9%[38.3 µM]	-17%[46.1 µM]	3%	.	0%
O=C(Oc1ccccc1)N1CCC2(CCCN(c3ccccn3)C2)CC1	28%	.	.	14%	16%
COc1cc(/C=C2\SC(c3ccc(C)cc3)=NC2=O)cc(OC)c1O	49%	2µM*	21%	.	9%[10 µM]
CN(C)c1cccc2c1C(=O)c1ccccc1C2=O	15%	-20%	-24%	13µM*	7%[10 µM]
Cc1c(Cl)cccc1NC(=O)c1cc(-c2ccc(O)cc2)on1	.	.	.	.	-13%
Cc1ccc(Cl)cc1NC1=C/C(=N\S(=O)(=O)c2cccs2)c2ccccc2C1=O	37%[38.3 µM]	?	1.6µM*	.	-96%[10 µM]
CCCn1c(-c2ccc(F)cc2)nc2c(NCC(C)(C)CN(C)C)nc(C)nc21	-1%	.	.	-4%	-16%
COc1ccc(/C=N/NC(=O)CSc2nnc(C)n2-c2ccccc2)c(OC)c1OC	-1%[38.3 µM]	-8%[46.1 µM]	-12%	.	4%
N#Cc1c(-c2cccc(Br)c2)cc(-c2cccnc2)nc1N	?	-29%	-2%	-8%	-2%[10 µM]
Cc1ccc(S(=O)(=O)NCc2ccncc2)c(C)c1C	2%	-9%	-7%[9.22 µM]	-1%	-22%[10 µM]
CCn1ccnc1CN1CCc2c([nH]c3ccccc23)C1C(C)(C)C (centres undefined)	24%	35%	?	32µM*	-30%
CCc1ccc(/C=C/C(=O)c2c(C)cc(C)[nH]c2=O)cc1	17%[38.3 µM]	?	25µM*	.	9%[10 µM]
O=C1/C(=C/c2ccc([N+](=O)[O-])cc2)C=C(c2ccccc2)N1c1ccccc1	.	-19%[46.1 µM]	17%	.	-12%
COc1ncc2nc(-c3ccccc3)c(=O)n(CCc3ccccc3)c2n1	6%	.	.	.	?
C=CC[C@@H]1/C=C(\C)C[C@H](C)C[C@H](OC)[C@H]2O[C@@](O)(C(=O)C(=O)N3CCCC[C@H]3C(=O)O[C@H](/C(C)=C/[C@@H]3CC[C@@H](O)[C@H](OC)C3)[C@H](C)[C@@H](O)CC1=O)[C@H](C)C[C@@H]2OC	.	.	35%	.	4%
O[C@H]1[C@H]2c3cc4c(cc3CN3CCC(=C[C@@H]1O)[C@H]23)OCO4	-3%	.	.	.	-106%
COc1ccc2c(c1)CC[C@@H]1[C@@H]2CC[C@]2(C)[C@@H](NCCCCCCN3C(=O)C=CC3=O)CC[C@@H]12	-7%	.	.	.	.
CCOc1cccc(/C=N/Nc2ccc(S(=O)(=O)N(CC)CC)cn2)c1O	7%	-16%	1.4µM*	3%	-66%[10 µM]
Cc1ccc(/C=C/C(=O)c2c(C)cc(C)[nH]c2=O)cc1	-5%[38.3 µM]	?	?	.	9%
Cc1cccc2c(C(=O)N3CCN(C(=O)c4ccco4)CC3)cc(-c3cccc(Br)c3)nc12	3%	-36%	8.9µM*	?	29%[10 µM]
COc1ccc(O)c(/C=N/NC(=O)CSc2nnc(C)n2-c2ccccc2)c1	1%[38.3 µM]	-4%[46.1 µM]	7.9µM*	.	-43%
CCN1C(c2ccccc2)=C(c2ccccc2)S/C1=C/C=C1\SC(=S)N(C)C1=O	7%	-17%[46.1 µM]	-24%	3.2µM*	25%[1.9 µM]
CS(=O)(=O)c1nc(-c2ccc(Br)cc2)cc(-c2ccccc2)c1C#N	-30%[38.3 µM]	7.9µM*	-96%	.	-127%
SMILES	IMPase Li cell	NPSR antagonist	HttQ103 aggreg	ERK EGF inh	HTT cytoprotect
COc1ccccc1/C=C/C(=O)c1ccc(Cl)cc1	23%[38.3 µM]	-17%[46.1 µM]	-15%	.	-35%
CN(C)c1ncc2nc(-c3ccccc3)c(=O)n(C3CC3)c2n1	-2%	.	.	?	-81%
CC(C)CCn1c(N)c(S(=O)(=O)c2cccs2)c2nc3ccccc3nc21	37%[38.3 µM]	?	11µM*	.	-12%[0.074 µM]
Cc1noc(C)c1C(=O)N1CCC[C@@]2(CCN(C(c3ccccc3)c3ccccc3)C2)C1	-3%	.	.	0%	-15%
Cc1ccc(C(=O)N2CCN(c3ccc([N+](=O)[O-])cc3-n3cccc3)CC2)cc1	.	10µM*	-3%[9.22 µM]	-8%[57.5 µM]	15%[10 µM]
COC(=O)[C@H]1[C@H]2CC3c4[nH]c5ccccc5c4CCN3C[C@@H]2CC[C@@H]1O (some centres undefined)	?	.	-13%	-3%	-19%[1.9 µM]
Cn1c(=O)c2c(SCc3c(F)cccc3Cl)nc(CC(C)(C)C)nc2n(C)c1=O	24%[38.3 µM]	10µM*	-14%	.	-17%[10 µM]
O=C1C=C(Nc2ccc(O)cc2)C(=O)c2ccccc21	.	38%	-9%[9.22 µM]	?	-27%[10 µM]
Nc1c(C(=O)Nc2ccc(S(=O)(=O)N3CCCC3)cc2)sc2nc3cc4c(cc3cc12)CCC4	-9%	3%	14µM*	-3%	-21%[10 µM]
O=c1c(-c2ccccc2)nc2cnc(Nc3ccccc3)nc2n1Cc1cccs1	?	.	.	.	-8%
COCc1cc(C)nc(OCC(=O)N/N=C/c2ccccc2O)c1C#N	-2%	4%	11µM*	-1%	-102%
O=c1c2cc(Cl)ccc2nc(-c2ccc([N+](=O)[O-])cc2)n1O	24%	-10%	10µM*	5%	-71%
CC(C)(C)n1ncc2c(=O)n(CC(=O)NCCc3ccccc3)cnc21	-1%	-6%[46.1 µM]	-7%	-2%	20%[10 µM]
CN(C)CCOC(c1ccc(Cl)cc1)c1ccccn1 (centres undefined)	31%	6%	1%	18%	-241%
O=C1CN(C(=O)Cn2ncc(Cl)c(Cl)c2=O)c2ccccc2N1	0%	-32%	11µM*	3%	-159%
CCN(CC)S(=O)(=O)c1cccc(NC(=O)Nc2cccc(C(F)(F)F)c2)c1	60%[38.3 µM]	10µM*	?	.	-86%
NNC(=O)c1sc2nc(N3CCOCC3)c3c(c2c1N)CCCC3	.	-13%	4%[9.22 µM]	?	13%[10 µM]
COc1ccc(NC(=O)N2CCCC3(CCN(C(=O)c4ccc(OC)cc4)CC3)C2)cc1	6%	.	.	-4%	-16%
COC(=O)c1cc(C(=O)c2cc(Br)ccc2O)coc1=N	3%	-15%	-11%	-6%	-19%
Cc1cc(-n2nc3ccc(Cl)cc3n2)c(O)c(C(C)(C)C)c1	.	.	11%	.	19%
CCC(=O)Oc1c(C(=O)CC)cc2c(C)cc(=O)oc2c1C	3%	6%	13µM*	8%	.
C/C=C1/NN(CCCN2CCN(c3cccc(Cl)c3)CC2)C(=O)N1CCOc1ccccc1	22%	.	-5%	.	-58%
COc1ccc(C(=NNc2ccccc2C(=O)O)c2ccc(OC)cc2)cc1	13%	7.9µM*	4%	?	.
CCOC(=O)c1c(CSc2ccsc2)n(C)c2cc(Br)c(O)c(CN(C)C)c12	.	13µM*	-8%[9.22 µM]	-8%[57.5 µM]	-5%[10 µM]
O=C(/C=C/c1ccccc1O)c1ccc(Cl)cc1	8%	6%	-13%[9.22 µM]	40µM*	-3%[10 µM]
Cc1ncc(CO)c(CN)c1O	3%	.	22%	.	-6%[10 µM]
CCOC(=O)Cc1c(C)nc2c(-c3cccc(Br)c3)c[nH]n2c1=O	11%[38.3 µM]	6%[46.1 µM]	11µM*	.	-26%
